FMDV antiviral = blocks foot and mouth disease virus | FMDV antiviral cell-based qHTS | Potency, µM (series often up to 57.9 µM), usual class: inhibitors | hit rate 1.2% among 410,000 | AID 1159524; calls by dose curve; tested in HEK293T cells; further: read-out not given here; nearly all actives have a fitted effect of over 45% in size
HCMV inh = human cytomegalovirus inhibition. HFF cells, HCMV-luciferase reporter, 72 h; stronger effect = lower value. activity change, negative = inhibition, % at 57.5 µM. AID 1259415. hit rate 4.5% among 410,000; in the data active means activity change below about -60%; inconclusive means no clear call, values can overlap the other calls; inactive means above about -39%
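Screen run at 2 compound doses on HFFs infected with reporter HCMV, MOI 1 PFU/cell. Luciferase activity from cell lysates at 72 h post infection gave inhibition relative to buffer-only and Salinomycin wells.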
HCV inh = blocks hepatitis C virus | Huh7.5.1 HCVcc-Cre infection, luciferase reporter, 44 h | Potency, µM (titrated, usually from 41.8 µM), hits mostly inhibitors | hit rate 3.4% among 340,000 | AID 651820; active means well fitted inhibition curve with a large enough effect; inconclusive means small, poorly fitted or top-dose-only effect, or another doubt; inactive means no such curve, though single readings can be large or run the other way
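A cell-based infection assay in which seeded cells (1,000 per well) receive test compound after 4 h, are inoculated with HCVcc-Cre at approximately 0.5 moi, and are incubated 44 h before luminescence detection.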
MARV entry inh = Marburg virus entry inhibition; hit rate 1.8% among 300,000; Marburg virus pseudotyped entry inhibition, cell reporter; AID 540276; Potency, µM (titrated, usually from 37.8 µM), actives largely listed as inhibitors; calls by dose curve; tested in HEK293 cells
LASV entry inh = Lassa virus entry inhibition; Lassa virus pseudotype entry inhibition, cell reporter; Potency, µM (highest dose often 37.9 µM), actives largely listed as inhibitors; hit rate 1.2% among 300,000; calls by dose curve; tested in HEK293 cells; further: nearly all actives have a fitted effect of over 50% in size
A number is an active result; n = inactive; u = inconclusive; x = no result shown; ! = not confirmed by another sample. An excerpt weighted towards active compounds, which were near 7.9% of everything screened.

SMILES	FMDV antiviral	HCMV inh	HCV inh	MARV entry inh	LASV entry inh
Cc1ccccc1CCNC(=O)c1ccc(Cn2c(=O)c3cccn3c3cccnc32)cc1	n	n	x	x	n
CCn1c(-c2ccc(-c3ccccc3)cc2)c[nH]c1=S	n	n	10µM	n	u
COc1ccc(CNC(=O)C(C)n2ccc3cc(S(=O)(=O)N4CCCCCC4)ccc32)cc1 (centres undefined)	n	n	6.3µM	x	x
COc1ccc(S[C@]2(C(=O)N3CCCC3)CC(=O)N(c3ccccc3)[C@@H]2c2ccc(OC)cc2)cc1	x	n	x	x	x
CC(C)(C)c1ccc(C(=O)NC(=S)Nc2nc3c(s2)CCCC3)cc1	u	-76	u	1.3µM	u
CC(=O)Nc1cccc(/C(C)=N/NC(=O)c2ccc(NS(=O)(=O)c3cccs3)cc2)c1	n	n	n	n	n
CC=CCCN1C=C(C(C)=O)C(c2ccccc2)NC1=O (centres undefined)	x	x	x	n	x
O=C(OCCN1CCN(c2ncc(C(F)(F)F)cc2Cl)CC1)c1ccc(Cl)cc1	n	n	n	n	n
COc1cc(/C=N/NC(=O)c2ccc3ccccc3c2)ccc1Oc1ccc([N+](=O)[O-])cn1	u	u	3.5µM	n	n
Cc1nc([N+](=O)[O-])c(Br)n1CC(=O)c1ccccc1	u	n	u	u	n
Oc1ccc(-c2csc(-c3ccccc3)n2)cc1O	n	n	4.5µM	n	n
COC1(C#C[C@@H]2C=C[C@H](OC(C)=O)[C@@H](COC(C)=O)O2)CCCCC1	x	x	x	n	u
Cc1cc2nc(Sc3c([N+](=O)[O-])nc(C)n3Cc3ccccc3)[nH]c2cc1C	32µM	n	n	u	n
CC1=C(C(=O)Nc2ccc(F)cc2F)C2(CCCCCC2)OC1=O	n	u	x	x	n
COc1ccc(NC(=O)c2nc[nH]c2C(=O)N2CCN(c3ccccc3)CC2)cc1	n	-71.7	n	x	x
COc1ccc(Cn2nnnc2C(c2ccccc2)N2CCN(C3CCCC3)CC2)cc1 (centres undefined)	n	n	u	7.1µM!	n
CCOC(=O)N1CCc2c(sc3c2c(=O)n(CCc2ccccc2)c(=O)n3Cc2ccc(C)cc2C)C1	n	u	x	n	n
Cc1sc2ncnc(NCC(c3ccccc3)N(C)C)c2c1C (centres undefined)	u	n	u	u	n
CC1=NN(c2nc(-c3ccc(C)cc3)cs2)C(=O)C1N=Nc1ccc(C(N)=O)cc1 (centres undefined)	n	u	2.8µM	6.5µM	4.6µM
CCOCCCNC(=O)C(c1ccc(Cl)cc1)N(Cc1cccs1)C(=O)c1ccc(NC(C)=O)cc1 (centres undefined)	n	n	x	10µM	u
c1ccc(-c2cc3ccccc3[nH]2)cc1	n	-65	u	x	x
O=[N+]([O-])c1cc(C(F)(F)F)cc([N+](=O)[O-])c1N1CCN(S(=O)(=O)c2ccccc2)CC1	u	n	u	n	n
CCOCCSc1c(C)cnc2c1c(=O)n(C)c(=O)n2C	n	u	x	x	n
COc1ccc(N(C)C(=O)c2cn(CC(C)C)c(=O)c3cc(OC)c(OC)cc23)c(OC)c1	n	n	n	x	x
CC(=O)Oc1ccccc1/C=C/c1nc2ccccc2c(=O)o1	u	n	n	u	2µM
SMILES	FMDV antiviral	HCMV inh	HCV inh	MARV entry inh	LASV entry inh
O=C(Nc1ccc(S(=O)(=O)N2CCCC2)cc1)c1ccc2c(=O)n3c(nc2c1)CCCCC3	u	-90.2	11.2µM	2.51µM	n
C/C(=N\NC(=O)c1ccc(C)cc1C)c1ccc2c(c1)Nc1ccccc1S2	u	n	3.5µM	n	u
O=C(C=Cc1ccccc1)c1ccccc1O	x	x	x	u	n
COc1cc(-c2noc(-c3ccco3)n2)cc(OC)c1OC	n	n	13µM	n	n
Cc1ccc([C@H]2/C(=C(\O)c3ccc(OC(C)C)cc3)C(=O)C(=O)N2CCN2CCOCC2)cc1	x	x	x	n	x
CC(C)c1ccc(NC(=O)CN2C(=O)C3(SCC(=O)N3c3ccc(F)cc3)c3ccccc32)cc1 (centres undefined)	n	n	x	x	n
c1ncc(-c2ccoc2)c(NC2CC2)n1	n	x	x	x	x
COc1ccc(Cl)cc1NC(=O)CN(C)C(=O)c1sc2ccccc2c1Cl	n	n	13µM	x	x
N[C@H]1CC[C@@]23CCCN2C(=O)CCC[C@H]3[C@H]1Cc1ccccc1	x	n	x	x	x
O=c1[nH]cnc2c1ncn2C1OC(CO)C(O)C1O (centres undefined)	n	n	n	x	x
CCOc1ccc(/C=C/c2nc3ccccc3n2S(=O)(=O)c2cccc(Cl)c2)cc1	n	-79.8	x	u	n
Cc1ccc(-c2nc(-c3ccccc3)no2)c(Cl)c1	n	-79	n	x	x
Cc1nn(CCC(=O)N2CCN(c3ccccc3)CC2)c(C)c1S(=O)(=O)N1CCCC1	n	n	x	x	n
O=C(CSc1nc2ccccc2c(=O)n1CCC(=O)NC1CCCCC1)Nc1ccccc1Cl	n	n	x	x	n
CCCn1ccc2c(OCC(=O)NCc3ccccc3Cl)cccc2c1=O	n	n	x	x	u
O=C(c1cc2nc(-c3cccs3)cc(C(F)(F)Cl)n2n1)N1CCCc2ccccc21	x	-86.5	7.08µM	u	n
Cc1ccc(NC(=O)Cn2cnc3sc(C(=O)NCCN(C)C)c(C)c3c2=O)cc1Cl	x	x	10µM	x	x
COC(=O)[C@@H]1CCCN1C(=O)c1c(OC)cc(=O)n2c1CCN(Cc1ccc(C)o1)CC2	n	x	x	x	x
Cc1nn2c(=O)cc(COC(=O)Cc3ccccc3)nc2s1	n	n	x	x	n
CCOC(=O)CN1C(=O)[C@]2(O[C@H](COc3ccccc3)CC3=CCCC32)c2c(Br)cccc21 (some centres undefined)	x	x	x	n	u
CCCSc1ncc(Cl)c(C(=O)Nc2ccc(S(=O)(=O)N(C)c3ccccc3)cc2)n1	n	n	x	n	n
CCOc1ccc2oc(=O)cc(CN3CCN(C(=O)c4ccc(Cl)cc4)CC3)c2c1	n	-67	x	n	n
Cc1ccccc1-n1c(SCC(=O)Nc2ccccc2)nc2nc3c(cc2c1=O)CCCC3	n	-79.7	u	u	n
Cc1ccc(Cn2c(CN3CCC(C(=O)NCc4cccnc4)CC3)cc3ccccc32)cc1	u	n	x	x	n
CC(=O)c1cc2c(cc1NC(=O)Cc1ccsc1)OCO2	n	n	5.6µM	x	x
SMILES	FMDV antiviral	HCMV inh	HCV inh	MARV entry inh	LASV entry inh
COc1cccc2c(Cl)c(CCCl)c(C)nc12	n	-69	n	u	n
C=CCNC(=O)Nc1ccc(F)c(Cl)c1	n	-94.3	n	x	x
COc1ccccc1C1CN(Cc2cccc(OCCO)c2)Cc2ccccc2O1 (centres undefined)	n	x	x	x	x
COc1cc2c(cc1OC)C(C)N(C(=O)c1ccc(Cl)c(S(=O)(=O)N3CCCCC3)c1)CC2 (centres undefined)	n	-64	8.9µM	x	x
CCCOC(=O)c1ccc(NC(=O)c2cc(OC)c(OC)c(OC)c2Br)cc1	n	n	7.08µM	u	u
CC(=O)Nc1ccc(OCc2cc(=O)n3ccccc3n2)cc1	n	n	x	x	n
CCOC(=O)N1CCc2c(sc(NC(=O)C3COc4ccccc4O3)c2C(N)=O)C1 (centres undefined)	40µM	-97	16µM	x	x
COC(=O)c1ccc(NC(=O)CN2C(=O)c3ccccc3S2(=O)=O)cc1	n	n	n	n	n
O=C1C2C(c3ccccc3)C=CC(c3ccccc3)C2C(=O)N1CCCO (centres undefined)	32µM	n	n	n	n
